# Shown are actives, neighbours in structure and some others; about 11% of the full set was active somewhere.
# Pf growth 48h: P. falciparum growth inhibition at 48 hours (one generation); P. falciparum luciferase growth in erythrocytes, 48 h; Potency, µM (top dose mostly 28.7 µM), inactives show at the highest dose activity change, negative = inhibition, hits mostly inhibitors; 5.9% of 310,000 active
#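 In quantitative HTS format, infected erythrocytes bearing luciferase-reporter parasites were treated for a single generation at 37 C. Luminescence after adding detection reagent served as the growth measure.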
# HCV inhibitor: inhibitors of hepatitis C virus infection. Huh7.5.1 HCVcc-Cre infection, luciferase reporter, 44 h. Potency, µM (titrated, usually from 41.8 µM), for inactives: top-dose activity change, negative = inhibition, most hits filed as inhibitors. 3.4% of 340,000 active
#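 Cells seeded at 1,000/well and cultured 4 h, then compounds added followed by HCVcc-Cre virus (~0.5 moi). After 44 h further culture, luciferase substrate was added, plates held 15 min at room temperature, and luminescence read for 15 sec.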
# Pf growth 96h: inhibits malaria parasite growth, 96 h. 6.9% of 320,000 active. Potency, µM (top dose mostly 28.7 µM), for the others: top-dose activity change, negative = inhibition, usual class: inhibitors. P. falciparum luciferase reporter growth, 96 h
#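 P. falciparum expressing integrated firefly luciferase grown in erythrocytes (2% hematocrit, 0.05% parasitemia final) with compounds for 96 hours at 37 C, 5% CO2. Growth inhibition read as loss of luminescence after adding luciferase detection reagent.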
# AMA1-RON2 inh: disrupts binding of P. falciparum AMA1 to RON2 | AlphaScreen AMA1-biotinylated RON2 peptide binding | Potency, µM (series often up to 58.2 µM), without a hit: top-dose activity change, negative = inhibition, most hits filed as inhibitors | 0.2% of 360,000 active;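 further: 0% = vehicle wells and -100% = peptide control; nearly all actives have a fitted effect of over 45% in size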
#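 AMA1 (3D7) with his tag at 25 nM final met compounds first, then biotinylated RON2 peptide at 25 nM; detection used donor plus acceptor beads, 10 µg/mL apiece, read by AlphaScreen after 30 min at room temperature.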
# AmpC no deterg: blocks E. coli AmpC beta-lactamase in detergent-free assay; P00811; AmpC nitrocefin hydrolysis, absorbance 480 nm, 0.0001% Triton; Potency, µM (titrated, usually from 57.1 µM), without a hit: top-dose activity change, negative = inhibition, most hits filed as inhibitors; 0.52% of 330,000 active; AID 485341;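 further: plate controls were no compound for no effect and no enzyme for full effect; nearly all actives have a fitted effect of over 20% in size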
# Target sequence (P00811 whole entry, looked up): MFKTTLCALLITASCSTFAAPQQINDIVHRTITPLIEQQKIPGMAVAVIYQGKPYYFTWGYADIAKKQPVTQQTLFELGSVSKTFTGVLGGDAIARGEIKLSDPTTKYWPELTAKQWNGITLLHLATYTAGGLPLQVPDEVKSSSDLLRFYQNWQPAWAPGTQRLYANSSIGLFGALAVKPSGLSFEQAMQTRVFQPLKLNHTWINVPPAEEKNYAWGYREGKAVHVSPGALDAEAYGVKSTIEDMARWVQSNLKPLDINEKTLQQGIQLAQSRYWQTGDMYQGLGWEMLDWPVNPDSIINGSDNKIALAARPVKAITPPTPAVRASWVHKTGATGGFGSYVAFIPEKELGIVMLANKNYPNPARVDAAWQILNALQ
#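 AmpC (5.3 nM in the dispensed reagent) in 20 mM phosphate pH 7.0 with 0.01% (detergent screen) or 0.0001% Triton X-100 was preincubated with compounds for 15 min at room temperature. Nitrocefin was then added from an 800 uM solution, and hydrolysis was followed at 480 nm.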
# AmpC inh detg: AmpC beta-lactamase inhibition with detergent present. AmpC hydrolysis of nitrocefin, absorbance 480 nm, 0.01% Triton. Potency, µM (series often up to 114 µM), for the others: at the top dose activity change, negative = inhibition, most hits filed as inhibitors. 0.041% of 370,000 active. AID 485294;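 further: 0% = no-compound wells and -100% = no-enzyme wells; nearly all actives have a fitted effect of over 25% in size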
#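 AmpC (5.3 nM in the dispensed reagent) in 20 mM phosphate pH 7.0 with 0.01% (detergent screen) or 0.0001% Triton X-100 was preincubated with compounds for 15 min at room temperature. Nitrocefin was then added from an 800 uM solution, and hydrolysis was followed at 480 nm.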
# The depositor's hits bear a star; u = inconclusive; x = no result given; [ ] = dose if it differs, or a comment. The call rests on the fitted dose curve; in most records, active means well fitted curve in the direction sought with a large enough effect; inconclusive means small, poorly fitted or top-dose-only effect, or another doubt; inactive means no such curve, though single readings can be large; an effect the other way counts as inactive or inconclusive. Unless noted, on the % scale 0 is the no-effect control and ±100 the full control effect; potency means the concentration at half of the fitted maximal effect.
SMILES,Pf growth 48h,HCV inhibitor,Pf growth 96h,AMA1-RON2 inh,AmpC no deterg,AmpC inh detg
CCOCCCNC(=O)c1ccc2c(c1)N=C(CC)c1cc(Br)ccc1S2,4.15µM*,-29.1%,u,-21.3%,120.0%,2.6%
Cc1c(/C=N/NC(=O)c2cc(=O)[nH]c(=O)[nH]2)c2ccccn2c1C(=O)c1ccccc1,3.29µM*,13.2%,x,85.0%,-17.9%,-14.0%
O=C(CCCn1c(=O)c2ccccc2n(CC(=O)Nc2cccc(C(F)(F)F)c2)c1=O)NCc1ccc2c(c1)OCO2,x,x,x,x,x,-2.2%
COc1ccc(CNc2ncc(-c3cccc([N+](=O)[O-])c3)n2C)c(OC)c1OC,-4.0%,-22.2%,4.65µM*,u,11.1%,-19.7%
CC1=CC(c2ccc(Cl)cc2)n2ncnc2N1 (stereo unspecified),x,0.891µM*,x,13.7%,x,x
c1ccc(-c2csc(Nc3cccnc3)n2)nc1,95.8%,10µM*,24.2%,17.2%,-12.2%,-6.4%
Cc1nc2c([nH]c3ccc(Br)cc32)s1,32.8%,10µM*,u,-1.2%,-20.6%,3.8%
Clc1ccccc1C(c1ccccc1)(c1ccccc1)n1ccnc1,0.642µM*,u,1.44µM*,-4.6%,-5.4%,-1.3%
Cc1cc(N2CCN(c3cccc(C(F)(F)F)c3)CC2)n2nc(-c3ccccc3C)nc2n1,x,x,x,x,x,20.3%
O=c1c2ccccc2[nH]c(=S)n1CCN1CCCC1,-4.1%,18.4%,4.7%,0.9%,-20.6%,0.8%
N#Cc1nc(-c2ccc(F)cc2)oc1NCCN1CCOCC1,18.9%,12.0%,55.1%,14.2%,0.631µM*,u
O=C(NCC1CCCO1)c1ccc(Oc2ccc([N+](=O)[O-])cc2Cl)cc1 (stereo unspecified),-2.7%,33.6%,35.5%[1.15 µM],4.9%,52.0%,5.8%
COc1ccccc1N1CCN(C2CCCN(Cc3ccccc3OCCO)C2)CC1 (stereo unspecified),u,1.8%,1.65µM*,-3.9%,-6.2%,5.1%
COc1cc2c(cc1OC)C(COc1ccc3c(C)cc(=O)oc3c1)N(C(=O)c1cccc(C)c1)CC2 (stereo unspecified),x,x,x,x,x,-5.8%
COc1ccccc1NS(=O)(=O)c1cc(NC(=O)C(C)(C)C)ccc1N1CCOCC1,u,u,u,-1.6%,55.7%,-18.1%
Cc1ccccc1N1C(=O)/C(=C/c2ccco2)C(=O)NC1=S,3.5%,x,7.0%,x,7.08µM*,44.7µM*
N#C/C(=C\c1ccccc1)c1nc(-c2cc3c(ccc4ccccc43)oc2=O)cs1,x,x,x,x,x,4.5%
Cc1ccc(NC(=O)c2oc3ccccc3c2NC(=O)C2CCCCC2)cc1,x,x,x,x,x,9.5%
CCCCCCCNC(=O)C1(CC2CC(c3cccc(Br)c3)=NO2)CCN(C(=O)C2(C)CC2)CC1 (stereo unspecified),u,-2.9%,u,-0.1%,193.4%,u
Cc1nn(-c2ccc(N3CCOCC3)nn2)c(C)c1CCC(=O)NCc1ccc(OC(C)C)cc1,x,x,x,x,x,8.7%
NC(=O)c1ccc(NC(=O)CN2CCN(c3ccc(Cl)cc3)CC2)cc1,6.9%,-4.2%,11.7µM*,6.7%,-19.4%,-6.8%
CCCn1c(=O)n(C)c(=O)c2c(SCC(=O)NCc3ccco3)nc(C3CC3)nc21,x,-4.5%,4.15µM*,3.1%,-16.4%,7.9%
Cc1ccc(Cl)cc1N1CCN(C(c2ccc(C#N)cc2)c2nnnn2C2CCCC2)CC1 (stereo unspecified),2.33µM*,8.2%,2.1%,-3.8%,-3.1%,-1.2%
CCc1ccc(Sc2cc(C(=O)NCc3ccccc3OC)c3ccccc3n2)cc1,x,x,x,x,x,5.6%
O=C(c1ccccc1)n1nc(-c2ccco2)nc1NCc1ccccc1Cl,x,x,x,x,x,-4.3%
SMILES,Pf growth 48h,HCV inhibitor,Pf growth 96h,AMA1-RON2 inh,AmpC no deterg,AmpC inh detg
Clc1ccccc1-c1nnc2sc(CCc3ccccc3)nn12,13.1µM*,-17.0%,x,14.2%,-20.1%,-1.2%
CC(OC(=O)c1ccc(NC(=O)CC#N)cc1)C(=O)Nc1nc(-c2ccccc2)cs1 (stereo unspecified),u,u,0.0%,-2.3%,-48.7%,u
CC(=O)N1c2ccc(S(=O)(=O)N3CCCC(C(=O)NCc4ccccc4)C3)cc2CC1C (stereo unspecified),u,u,u,-9.9%,58.9%,-4.3%
Clc1ccc(-c2cc3ncc4c(n3n2)-c2ccccc2OC4)cc1,x,x,x,x,x,1.4%
O=C(c1cc([N+](=O)[O-])ccc1N1CCOCC1)N1CCN(S(=O)(=O)c2cc(Cl)ccc2Cl)CC1,10.4µM*,3.2%,u,6.9%,-8.9%,-5.0%
Cc1ccc(-c2noc(-c3ccccc3NC(=O)C3CC(=O)N(c4ccccc4C)C3)n2)cc1 (stereo unspecified),x,x,x,x,x,18.3%
CCc1ccccc1NC(=O)N1CC(C)Sc2ccccc21 (stereo unspecified),x,x,x,x,x,3.6%
COc1ccc(C(=O)N2CCN(c3ccc([N+](=O)[O-])c(NCCc4ccc(OC)c(OC)c4)c3)CC2)cc1,10.4µM*,1µM*,4.65µM*,-11.5%,0.2%,-12.1%
COc1ccc(CN(C(=O)Cc2cccs2)C(C(=O)NC2CCCC2)c2ccncc2)cc1 (stereo unspecified),u,-2.3%,14.7µM*,1.7%,37.2%,-13.6%
Cc1ccccc1-c1nc(CN2CCC(C(=O)NCCC3=CCCCC3)CC2)c(C)o1,u,6.31µM*,x,-0.8%,161.3%,-7.1%
N=C1C(c2nc3ccccc3s2)=C(O)CN1NC(=O)c1c[nH]c2ccccc12,1.0%,17.7%,16.8%,-15.9%,15.8µM*,0.5%
CCOc1ccccc1NC(=O)CSc1nccn1Cc1ccc(F)cc1,x,x,x,x,x,8.5%
COc1ccc(OC)c(CCNC(=O)c2cc3cccc4c3n2CCS4)c1,x,x,x,x,x,16.0%
Cc1c(Cl)cccc1NC(=O)Cn1c(=O)nc(-c2ccccc2)c2ccccc21,x,x,x,x,x,1.7%
COc1ccc(C2=CC(c3ccc(OC)c(OC)c3)NC(=S)N2)cc1 (stereo unspecified),u,-6.8%,u,32.4%,-4.1%,u
C=C(C)CSc1nc2sc3c(c2c(=O)n1C1CCCCC1)CCN(C)C3,1.47µM*,u,1.04µM*,-17.1%,104.0%,-3.7%
COc1ccccc1C(=O)Nc1ccccc1SCc1cc(=O)c2ccccc2[nH]1,x,x,x,x,x,10.1%
Cc1cc(OCCn2ccnc2)cc(C(C)C)c1,-21.6%,u,35.9%,-24.3%,1.8%,1.2%
C=CCc1c(C)c(C#N)c2nc3ccccc3n2c1N1CCCCC1,u,u,1.85µM*,6.9%,-11.5%,-3.9%
CCCCN1C(=O)N(c2nnc(C(C)(C)C)s2)C(O)C1c1ccc(C)cc1 (stereo unspecified),8.28µM*,u,10.4µM*,-0.2%,50.6%,-2.4%
CCOc1ccc(Nc2oc(-c3ccc(COc4ccccc4C)o3)nc2C#N)cc1,x,x,x,x,x,11.0%

# Screening data as filed in PubChem BioAssay.
